From a collection of fitness landscapes (doi:10.1126/science.1257360)
Over roughly 140,000 sequences, “enrichment ratio after two sorts for PhoP signalling” has its median near 0; the highest 2% begin near 11. What follows is part of a selection rich in the highest values, with near analogues and random picks from the rest.

B1: PhoQ; a variant is named by its letters at X, in order, P23837 (parent)
chain: MKKLLRLFFPLSLRVRFLLATAAVVLVLSLAYGMVALIGYSVSFDKTTFRLLRGESNLFYTLAKWENNKLHVELPENIDKQSPTMTLIYDENGQLLWAQRDVPWLMKMIQPDWLKSNGFHEIEADVNDTSLLLSGDHSIQQQLQEVREDDDDAEMTHSVAVNVYPATSRMPKLTIVVVDTIPVELKSSYMVWSWFIYVLSANLLLVIPLLWVAAWWSLRPIEALAKEVRELEEHNRELLNPATTRELTSLVRNLNRLLKSERERYDKYRTTLTDLTHSLKTPLXXLQXXLRSLRSEKMSVSDAEPVMLEQISRISQQIGYYLHRASMRGGTLLSRELHPVAPLLDNLTSALNKVYQRKGVNISLDISPEISFVGEQNDFVEVMGNVLDNACKYCLEFVEISARQTDEHLYIVVEDDGPGIPLSKREVIFDRGQRVDTLRPGQGVGLAVAREITEQYEGKIVAGESMLGGARMEVIFGRQHSAPKDE

Variants of: B1
Assay: enrichment ratio after two sorts for PhoP signalling (ratio (wild type AVST 3.29)); higher = more functional
Conditions: with PhoP (E. coli)

PWYS and WGDA cannot be ordered by enrichment ratio: no more than 0.25 for the first, no more than 0.25 for the second.

Going from NQIK to TQHQ, the enrichment ratio rises from no more than 0.25 to 13.8.

Going from TQQF to TQSM, the enrichment ratio falls from 33.4 to 23.3.

LAQF and TQHP cannot be ordered by enrichment ratio: no more than 0.25 for the first, no more than 0.25 for the second.

First: TQTD
Second: TQHI
The enrichment ratio of the first is lower: no more than 0.25 for the first, 3.97 for the second.

Compared with TQMS, TQSF is higher in enrichment ratio: 4.53 for the first, 7.45 for the second.

Going from TQHF to RNSM, the enrichment ratio falls from 16.2 to no more than 0.25.

DWSM and NYQY cannot be ordered by enrichment ratio: no more than 0.25 for the first, no more than 0.25 for the second.

NTGP and YRMS cannot be ordered by enrichment ratio: no more than 0.25 for the first, no more than 0.25 for the second.

First: FSKE
Second: MTHL
The enrichment ratio of the first is lower: no more than 0.25 for the first, 7.87 for the second.

PNLT and TPTL cannot be ordered by enrichment ratio: no more than 0.25 for the first, no more than 0.25 for the second.

SMDI and REVG cannot be ordered by enrichment ratio: no more than 0.25 for the first, no more than 0.25 for the second.

WQFM and PAAY cannot be ordered by enrichment ratio: no more than 0.25 for the first, no more than 0.25 for the second.

ENTT and GKMH cannot be ordered by enrichment ratio: no more than 0.25 for the first, no more than 0.25 for the second.

KCNH and LNPK cannot be ordered by enrichment ratio: no more than 0.25 for the first, no more than 0.25 for the second.

Compared with MECS, MERM is lower in enrichment ratio: 11.2 for the first, no more than 0.25 for the second.

Going from MEWI to MELA, the enrichment ratio falls from 24 to no more than 0.25.

First: MECK
Second: DECV
The enrichment ratio of the first is higher: 27.3 for the first, 25.8 for the second.

Going from NECS to MELS, the enrichment ratio rises from no more than 0.25 to 9.24.

MEGM and DPCV cannot be ordered by enrichment ratio: no more than 0.25 for the first, no more than 0.25 for the second.

DECI and MKCS cannot be ordered by enrichment ratio: no more than 0.25 for the first, no more than 0.25 for the second.

VHCY and MPCS cannot be ordered by enrichment ratio: no more than 0.25 for the first, no more than 0.25 for the second.

PKNK and PCQL cannot be ordered by enrichment ratio: no more than 0.25 for the first, no more than 0.25 for the second.

First: ICAL
Second: STWD
The enrichment ratio of the first is higher: 0.516 for the first, no more than 0.25 for the second.

TWLL and FYED cannot be ordered by enrichment ratio: no more than 0.25 for the first, no more than 0.25 for the second.

FVPW and NCRM cannot be ordered by enrichment ratio: no more than 0.25 for the first, no more than 0.25 for the second.

First: MECV
Second: MECI
The enrichment ratio of the first is higher: 18.2 for the first, 12.8 for the second.

MEGD and NECV cannot be ordered by enrichment ratio: no more than 0.25 for the first, no more than 0.25 for the second.

Going from MMCV to MECA, the enrichment ratio falls from 4.31 to 3.

DNCI and VVVI cannot be ordered by enrichment ratio: no more than 0.25 for the first, no more than 0.25 for the second.

MDLY and TMFE cannot be ordered by enrichment ratio: no more than 0.25 for the first, no more than 0.25 for the second.

MWWC and SMYI cannot be ordered by enrichment ratio: no more than 0.25 for the first, no more than 0.25 for the second.

Compared with SMAI, SMAS is lower in enrichment ratio: 13.5 for the first, 11.6 for the second.

Compared with SMAY, SMGD is lower in enrichment ratio: 25.3 for the first, 1.08 for the second.

Compared with SMRY, SMGY is higher in enrichment ratio: no more than 0.25 for the first, 7.3 for the second.

Going from SMVG to SMAN, the enrichment ratio falls from 8.8 to 6.01.

Compared with SMTG, SMAG is higher in enrichment ratio: 5.2 for the first, 11.3 for the second.

Compared with SMAT, HEDR is lower in enrichment ratio: 7.92 for the first, no more than 0.25 for the second.

DAFY and QNHA cannot be ordered by enrichment ratio: no more than 0.25 for the first, no more than 0.25 for the second.

MIDS and PWKL cannot be ordered by enrichment ratio: no more than 0.25 for the first, no more than 0.25 for the second.

HVPL and VFFI cannot be ordered by enrichment ratio: no more than 0.25 for the first, no more than 0.25 for the second.

KESQ and HGIC cannot be ordered by enrichment ratio: no more than 0.25 for the first, no more than 0.25 for the second.

First: HKCM
Second: TKCM
The enrichment ratio of the first is lower: no more than 0.25 for the first, 46.1 for the second.

Compared with AICM, AKCM is higher in enrichment ratio: 6.05 for the first, 15.6 for the second.

KKCM and MKCM cannot be ordered by enrichment ratio: no more than 0.25 for the first, no more than 0.25 for the second.

SKKH and PYDF cannot be ordered by enrichment ratio: no more than 0.25 for the first, no more than 0.25 for the second.

MIQV and GAMG cannot be ordered by enrichment ratio: no more than 0.25 for the first, no more than 0.25 for the second.

Going from FALA to FALI, the enrichment ratio rises from 5.9 to 15.1.

First: VSLI
Second: VSLA
The enrichment ratio of the first is higher: 14 for the first, 0.756 for the second.

First: ISLI
Second: ISLA
The enrichment ratio of the first is higher: 11.2 for the first, no more than 0.25 for the second.

Going from NSLI to FALS, the enrichment ratio rises from 4.88 to 8.07.

Compared with TSLI, RSLI is lower in enrichment ratio: 11.8 for the first, no more than 0.25 for the second.

First: MMLI
Second: ISLT
The enrichment ratio of the first is lower: no more than 0.25 for the first, 0.863 for the second.

Compared with ENRC, VSCH is higher in enrichment ratio: no more than 0.25 for the first, 2.85 for the second.

TYRA and DETW cannot be ordered by enrichment ratio: no more than 0.25 for the first, no more than 0.25 for the second.

WTDY and PCSF cannot be ordered by enrichment ratio: no more than 0.25 for the first, no more than 0.25 for the second.

NFAL and WRVV cannot be ordered by enrichment ratio: no more than 0.25 for the first, no more than 0.25 for the second.

First: FCLI
Second: KSLI
The enrichment ratio of the first is higher: 7.58 for the first, no more than 0.25 for the second.

Compared with FSLI, PMYI is lower in enrichment ratio: 12.9 for the first, no more than 0.25 for the second.

First: SDIH
Second: SCIH
The enrichment ratio of the first is higher: 2.15 for the first, 1.7 for the second.

First: KKIH
Second: SQIH
The enrichment ratio of the first is lower: no more than 0.25 for the first, 12.4 for the second.

First: HKIH
Second: TKIH
The enrichment ratio of the first is lower: no more than 0.25 for the first, 15.7 for the second.

GFSR and REWS cannot be ordered by enrichment ratio: no more than 0.25 for the first, no more than 0.25 for the second.

WQHV and ASQY cannot be ordered by enrichment ratio: no more than 0.25 for the first, no more than 0.25 for the second.

First: LEFA
Second: LEFC
The enrichment ratio of the first is lower: 1.62 for the first, 12.9 for the second.

First: LEFP
Second: LEWC
The enrichment ratio of the first is lower: no more than 0.25 for the first, 17.6 for the second.

LRWC and LLWC cannot be ordered by enrichment ratio: no more than 0.25 for the first, no more than 0.25 for the second.

WGSE and FYLD cannot be ordered by enrichment ratio: no more than 0.25 for the first, no more than 0.25 for the second.

PSVE and TCIS cannot be ordered by enrichment ratio: no more than 0.25 for the first, no more than 0.25 for the second.

First: TCQQ
Second: TCGQ
The enrichment ratio of the first is higher: 11.5 for the first, no more than 0.25 for the second.

FCQI and KSWN cannot be ordered by enrichment ratio: no more than 0.25 for the first, no more than 0.25 for the second.

First: TCWN
Second: TCQI
The enrichment ratio of the first is lower: 14.9 for the first, 15.2 for the second.

Going from TCQY to KCQY, the enrichment ratio falls from 31.4 to no more than 0.25.

TCII and TCVQ cannot be ordered by enrichment ratio: no more than 0.25 for the first, no more than 0.25 for the second.

Compared with KCQI, SLAF is higher in enrichment ratio: no more than 0.25 for the first, 8.18 for the second.

Compared with TQKA, TAWY is higher in enrichment ratio: no more than 0.25 for the first, 6.15 for the second.

HCAS and KCQA cannot be ordered by enrichment ratio: no more than 0.25 for the first, no more than 0.25 for the second.

First: SCQA
Second: TCQF
The enrichment ratio of the first is lower: no more than 0.25 for the first, 6.94 for the second.

First: TCQK
Second: TCMN
The enrichment ratio of the first is lower: 14.2 for the first, 58.3 for the second.

Compared with TCEN, TCQN is higher in enrichment ratio: 0.333 for the first, 23 for the second.

Compared with TCVN, TCQA is higher in enrichment ratio: 2.66 for the first, 16.2 for the second.

Compared with TYMN, TCDN is lower in enrichment ratio: 0.285 for the first, no more than 0.25 for the second.

TCQP and MRIG cannot be ordered by enrichment ratio: no more than 0.25 for the first, no more than 0.25 for the second.

IPRI and IFEI cannot be ordered by enrichment ratio: no more than 0.25 for the first, no more than 0.25 for the second.

CNHC and QRMF cannot be ordered by enrichment ratio: no more than 0.25 for the first, no more than 0.25 for the second.

HTHA and KCQL cannot be ordered by enrichment ratio: no more than 0.25 for the first, no more than 0.25 for the second.

Compared with TCQL, FCQL is lower in enrichment ratio: 13.2 for the first, no more than 0.25 for the second.

Compared with HECV, HEQY is lower in enrichment ratio: 15.4 for the first, no more than 0.25 for the second.

First: HESH
Second: HECS
The enrichment ratio of the first is lower: no more than 0.25 for the first, 2.84 for the second.

First: HEQV
Second: HEQP
The enrichment ratio of the first is higher: 25.5 for the first, no more than 0.25 for the second.

HNSW and ERQE cannot be ordered by enrichment ratio: no more than 0.25 for the first, no more than 0.25 for the second.

SAFP and QGAG cannot be ordered by enrichment ratio: no more than 0.25 for the first, no more than 0.25 for the second.

QVAH and AQQL cannot be ordered by enrichment ratio: no more than 0.25 for the first, no more than 0.25 for the second.

ADQL and GGQL cannot be ordered by enrichment ratio: no more than 0.25 for the first, no more than 0.25 for the second.

First: AGQL
Second: AKQL
The enrichment ratio of the first is higher: 11.6 for the first, no more than 0.25 for the second.

Compared with TGQL, AIQL is higher in enrichment ratio: 5.01 for the first, 11.7 for the second.

Going from WIQL to CGQL, the enrichment ratio rises from no more than 0.25 to 14.3.

MQGH gave an enrichment ratio of no more than 0.25.
